Inconclusive results are not listed. Activity calls are given as the source filed them. Unless noted, calls come from the whole dose curve; as a rule, active = well fitted curve in the direction sought with a large enough effect; inconclusive = small, poorly fitted or top-dose-only effect, or another doubt; inactive = no such curve, though single readings can be large; an effect the other way counts as inactive or inconclusive.
Assays:
[1] = Primary qHTS for inhibitors of nuclear receptor binding SET domain protein 2 (NSD2) in an RCH-ACV wild type WT cells (2C) (AID 1645877); note: potency is the fitted concentration of half-maximal effect; nearly all actives have a fitted effect of over 70% in size
[2] = biological target: Glutathione peroxidase 1 (Homo sapiens) (UniProt P07203); test: Primary qHTS Assay for Inhibitors of Recombinant Selenoprotein Glutathione Peroxidase 1 (GPX1) (AID 1845191); note: nearly all actives have a fitted effect of over 65% in size
Method in brief: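 NADPH consumption tracked by fluorescence at 340/450 nm between t=0 and t=15 min, room temperature. Final mix: 10 nM GPX1, 100 nM glutathione reductase, 1 mM GSH, 0.5 mM NADPH, 0.5 mM cumene hydroperoxide, 0.01% BSA; 30 min compound–enzyme preincubation.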

[3] = biological target: Phospholipid hydroperoxide glutathione peroxidase GPX4 (Homo sapiens) (UniProt P36969); test: Primary qHTS Assay for Inhibitors of Recombinant Selenoprotein Glutathione Peroxidase 4 (GPX4) (AID 1845192); note: nearly all actives have a fitted effect of over 65% in size; note: potency is the fitted concentration of half-maximal effect
Method in brief: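 NADPH consumption followed by fluorescence at 340/450 nm, t=0 and after 15 min at room temperature. Reaction started with cumene hydroperoxide (0.5 mM final) after 30 min compound–GPX4 preincubation; final 200 nM GPX4, 100 nM GR, 1 mM GSH, 0.5 mM NADPH.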

[4] = qHTS drug screen for cell cycle checkpoint inhibitors in PARPi-resistant BRCA-mutant ovarian cancer cell lines. (AID 1963452; calls by dose curve); conditions: PEO1/OlaR viability, CellTiter-Glo luminescence, 96 h, stronger effect = lower value
Method in brief: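 PEO1, PEO4 and PEO1/OlaR ovarian cancer cells, 600 per well, exposed 96 h at 37C to a dilution series. Viability read by CellTiter-Glo luminescence, normalized to DMSO and empty wells; activity summarized as Z-AUC.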

[5] = Primary qHTS for inhibitors of nuclear receptor binding SET domain protein 2 (NSD2) in an isogenic RCH-ACV NSD2 p.E1099K mutant (9B) (AID 1645876); note: nearly all actives have a fitted effect of over 70% in size; note: potency is the fitted concentration of half-maximal effect
[6] = measured here: PEO1 parental Z-AUC

Chain of Phospholipid hydroperoxide glutathione peroxidase GPX4 (Homo sapiens) (P36969 whole entry, looked up): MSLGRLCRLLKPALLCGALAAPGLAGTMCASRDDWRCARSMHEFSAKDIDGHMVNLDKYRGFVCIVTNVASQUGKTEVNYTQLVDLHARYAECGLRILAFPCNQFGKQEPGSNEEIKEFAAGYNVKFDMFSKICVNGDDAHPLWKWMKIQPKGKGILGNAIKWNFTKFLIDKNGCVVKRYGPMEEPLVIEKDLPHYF
Chain of Glutathione peroxidase 1 (Homo sapiens) (P07203 whole entry, looked up): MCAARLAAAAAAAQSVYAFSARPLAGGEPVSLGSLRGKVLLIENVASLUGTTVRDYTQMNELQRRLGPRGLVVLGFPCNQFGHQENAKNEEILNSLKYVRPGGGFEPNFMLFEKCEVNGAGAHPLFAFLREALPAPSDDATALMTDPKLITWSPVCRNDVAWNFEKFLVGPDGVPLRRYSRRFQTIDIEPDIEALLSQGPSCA

Q: Which Potency [1] does the source give for `CC/C(=C(/c1ccc(/C=C/C(=O)O)cc1)c1ccc2[nH]ncc2c1)c1ccc(F)cc1Cl` here?
A: 23.5 µM (active)

Q: What about the Potency [2] of the same compound?
A: inactive

Q: What about the Potency [3] of the same compound?
A: 4.04 µM (active)

Q: And the Z-AUC [4]?
A: 1.39 (inactive)

Q: What about the Z-AUC [4, 6] of the same compound?
A: 0.628

Q: What about the Z-AUC ([4]; measured here: PEO4 Z-AUC) of the same compound?
A: -0.0261

Q: Which results are given for `Cn1cc(C2=C(c3cn(C)c4cc([N+](=O)[O-])ccc34)C(=O)NC2=O)c2ccccc21`?
A: Potency [5]: 0.525 µM (active); Potency [1]: 0.417 µM (active); Z-AUC [4]: -0.69 (inactive); Z-AUC [4, 6]: -0.95; Z-AUC ([4]; measured here: PEO4 Z-AUC): -1.21

Q: With `COc1ccccc1-c1nc(SCC(=O)Nc2ccc(C)c(C)c2)n[nH]1` as the compound, how does the Potency [5] read?
A: inactive

Q: And the Potency [2]?
A: inactive

Q: With `O=C(Nc1ncc(SCCN2CCCC2)s1)[C@]1(c2ccc(S(=O)(=O)C3CC3)cc2)C[C@H]1C1CCCCC1` as the compound, how does the Potency [5] read?
A: 10.5 µM (active)

Q: What about the Potency [1] of the same compound?
A: 8.33 µM (active)

Q: And the Potency [2]?
A: inactive

Q: And the Potency [3]?
A: inactive

Q: And the Z-AUC [4]?
A: 0.2 (inactive)

Q: What about the Z-AUC [4, 6] of the same compound?
A: -0.0651

Q: And the Z-AUC ([4]; measured here: PEO4 Z-AUC)?
A: 0.2

Q: With `CC1(C)OCCn2c1nc1c(N3CCOCC3)nc(-c3cnc(N)nc3)nc12` as the compound, how does the Potency [5] read?
A: 0.332 µM (active)

Q: What about the Potency [2] of the same compound?
A: inactive

Q: And the Potency [3]?
A: inactive

Q: And the Z-AUC [4]?
A: -0.953 (inactive)

Q: What about the Z-AUC [4, 6] of the same compound?
A: -0.219

Q: And the Z-AUC ([4]; measured here: PEO4 Z-AUC)?
A: -0.151

Q: What does the source list for `C[C@@H]1COCCN1c1cc(-c2ccnn2C)c2ccnc(-c3ccn[nH]3)c2n1`?
A: Potency [5]: 0.209 µM (active); Potency [1]: 0.186 µM (active); Potency [3]: 20.2 µM (active); Z-AUC [4]: -0.499 (inactive); Z-AUC [4, 6]: -1.38; Z-AUC ([4]; measured here: PEO4 Z-AUC): -1.35

Q: With `CCOC(=O)C1=CCCCC1S(=O)(=O)Nc1ccc(F)cc1Cl` (stereo not given) as the compound, how does the Potency [5] read?
A: 20.9 µM (active)

Q: What about the Potency [1] of the same compound?
A: 18.6 µM (active)

Q: And the Potency [2]?
A: inactive

Q: And the Z-AUC [4]?
A: 1.33 (inactive)

Q: And the Z-AUC [4, 6]?
A: 1.11

Q: What about the Z-AUC ([4]; measured here: PEO4 Z-AUC) of the same compound?
A: 1.15

Q: For `CCCCCc1ccc(/C=C/[C@H](O)[C@@H](CO)NC)cc1`, which Potency [5] is on record?
A: 23.1 µM (active)

Q: What about the Potency [2] of the same compound?
A: inactive

Reference: PubChem BioAssay (NCATS)
